# According to PubChem BioAssay AID1159580 (chemical genetic matrix, 2015):
# Where “and” joins values, the source holds several entries; their conditions need not be identical. Equal entries are not always repeated. Screen size: about 5,500 compounds; about 2,000 (36%) were called active. About 18% were inconclusive and are not listed. Cut-off read from the data, not from the text of the source: active = normalized growth mostly below about 0.91 (no sharp cut-off); inconclusive = no clear call, values can overlap the other calls; inactive = mostly above about 0.92. Some of the results follow. The source holds several records for some structures; these can differ, active in one and inactive in another.
# Test: chemical genetic growth profiling, strain panel (AID 1159580);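 note: tested at 20 µM; growth read once vehicle control cultures reached saturation at 30 °C; 1 = growth at the plate median or of vehicle wells; lower values mean less growth of the strain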
# Settings: growth OD
structure (smiles),measurement,setting,value
COc1ccccc1N1CCNCC1,normalized growth,"S. cerevisiae deletion strains, locus YAL013W, strain DEP1, stronger effect = lower value",1.01 (inactive) and 0.975 (inactive)
same,normalized growth,"S. cerevisiae deletion strains, locus YAL040C, strain CLN3, stronger effect = lower value",0.965 (inactive)
same,normalized growth,"S. cerevisiae deletion strains, locus YBR021W, strain FUR4, stronger effect = lower value",1.01 (inactive)
same,normalized growth,"S. cerevisiae deletion strains, locus YBR229C, strain ROT2, stronger effect = lower value",1.01 (inactive)
same,normalized growth,"S. cerevisiae deletion strains, locus YCL029C, strain bik1, stronger effect = lower value",1.03 (inactive)
same,normalized growth,"S. cerevisiae deletion strains, locus YCL061C, strain MRC1 (second series), stronger effect = lower value",0.993 (inactive)
same,normalized growth,"S. cerevisiae deletion strains, locus YDL035C, strain GPR1, stronger effect = lower value",1.01 (inactive)
same,normalized growth,"S. cerevisiae deletion strains, locus YDL074C, strain BRE1, stronger effect = lower value",1.01 (inactive)
same,normalized growth,"S. cerevisiae deletion strains, locus YDL101C, strain DUN1, stronger effect = lower value",1 (inactive)
same,normalized growth,"S. cerevisiae deletion strains, locus YDL134C, strain PPH21, stronger effect = lower value",1.01 (inactive)
same,normalized growth,"S. cerevisiae deletion strains, locus YDL185W, strain tfp1, stronger effect = lower value",1.03 (inactive)
same,normalized growth,"S. cerevisiae deletion strains, locus YDL192W, strain arf1, stronger effect = lower value",1.03 (inactive)
same,normalized growth,"S. cerevisiae deletion strains, locus YDR101C, strain arx1, stronger effect = lower value",1.02 (inactive)
same,normalized growth,"S. cerevisiae deletion strains, locus YDR150W, strain NUM1, stronger effect = lower value",1 (inactive) and 0.996 (inactive)
same,normalized growth,"S. cerevisiae deletion strains, locus YDR162C, strain NBP2, stronger effect = lower value",1.01 (inactive)
same,normalized growth,"S. cerevisiae deletion strains, locus YDR318W, strain mcm21, stronger effect = lower value",1.03 (inactive)
same,normalized growth,"S. cerevisiae deletion strains, locus YDR363W, strain ESC2, stronger effect = lower value",0.962 (inactive)
same,normalized growth,"S. cerevisiae deletion strains, locus YDR388W, stronger effect = lower value",1.03 (inactive)
same,normalized growth,"S. cerevisiae deletion strains, locus YDR502C, strain sam2, stronger effect = lower value",1.02 (inactive)
same,normalized growth,"S. cerevisiae deletion strains, locus YEL061C, strain CIN8, stronger effect = lower value",1.01 (inactive)
same,normalized growth,"S. cerevisiae deletion strains, locus YER002W, strain NOP16, stronger effect = lower value",0.99 (inactive)
same,normalized growth,"S. cerevisiae deletion strains, locus YER110C, stronger effect = lower value",1.03 (inactive)
same,normalized growth,"S. cerevisiae deletion strains, locus YER155C, strain BEM2, stronger effect = lower value",1.01 (inactive)
same,normalized growth,"S. cerevisiae deletion strains, locus YER167W, strain BCK2, stronger effect = lower value",1.03 (inactive)
same,normalized growth,"S. cerevisiae deletion strains, locus YGL078C, strain dbp3, stronger effect = lower value",1.02 (inactive)
same,normalized growth,"S. cerevisiae deletion strains, locus YGL086W, strain mad1, stronger effect = lower value",1.02 (inactive)
same,normalized growth,"S. cerevisiae deletion strains, locus YGL248W, strain PDE1, stronger effect = lower value",1.01 (inactive)
same,normalized growth,"S. cerevisiae deletion strains, locus YGR078C, strain PAC10, stronger effect = lower value",1 (inactive)
same,normalized growth,"S. cerevisiae deletion strains, locus YGR135W, strain pre9, stronger effect = lower value",1.02 (inactive)
same,normalized growth,"S. cerevisiae deletion strains, locus YGR229C, strain SMI1, stronger effect = lower value",0.999 (inactive)
same,normalized growth,"S. cerevisiae deletion strains, locus YGR252W, strain gcn5, stronger effect = lower value",1.05 (inactive)
same,normalized growth,"S. cerevisiae deletion strains, locus YHR030C, strain SLT2, stronger effect = lower value",0.999 (inactive)
same,normalized growth,"S. cerevisiae deletion strains, locus YHR079C, strain IRE1 (second series), stronger effect = lower value",1.03 (inactive)
same,normalized growth,"S. cerevisiae deletion strains, locus YHR094C, strain hxt1, stronger effect = lower value",1.03 (inactive)
same,normalized growth,"S. cerevisiae deletion strains, locus YHR129C, strain ARP1, stronger effect = lower value",1 (inactive)
same,normalized growth,"S. cerevisiae deletion strains, locus YHR200W, strain rpn10, stronger effect = lower value",1.03 (inactive)
same,normalized growth,"S. cerevisiae deletion strains, locus YIL066C, strain RNR3, stronger effect = lower value",1.01 (inactive)
same,normalized growth,"S. cerevisiae deletion strains, locus YIL073C, strain SPO22, stronger effect = lower value",1.12 (inactive)
same,normalized growth,"S. cerevisiae deletion strains, locus YIL125W, strain kgd1, stronger effect = lower value",1.02 (inactive)
same,normalized growth,"S. cerevisiae deletion strains, locus YIR030C, strain dcg1, stronger effect = lower value",1.04 (inactive)
same,normalized growth,"S. cerevisiae deletion strains, locus YJL095W, strain BCK1, stronger effect = lower value",1 (inactive)
same,normalized growth,"S. cerevisiae deletion strains, locus YJL134W, strain LCB3, stronger effect = lower value",0.999 (inactive)
same,normalized growth,"S. cerevisiae deletion strains, locus YJL168C, strain set2, stronger effect = lower value",1.04 (inactive)
same,normalized growth,"S. cerevisiae deletion strains, locus YJL187C, strain SWE1 (second series), stronger effect = lower value",1.01 (inactive)
same,normalized growth,"S. cerevisiae deletion strains, locus YJR043C, strain POL32, stronger effect = lower value",1.01 (inactive)
same,normalized growth,"S. cerevisiae deletion strains, locus YJR075W, strain HOC1, stronger effect = lower value",0.969 (inactive) and 0.984 (inactive)
same,normalized growth,"S. cerevisiae deletion strains, locus YKL009W, strain mrt4, stronger effect = lower value",0.986 (inactive)
same,normalized growth,"S. cerevisiae deletion strains, locus YKL068W, stronger effect = lower value",1.01 (inactive)
same,normalized growth,"S. cerevisiae deletion strains, locus YKL085W, strain MDH1 (second series), stronger effect = lower value",1.04 (inactive)
same,normalized growth,"S. cerevisiae deletion strains, locus YKL085W, strain MDH1, stronger effect = lower value",1.04 (inactive)
same,normalized growth,"S. cerevisiae deletion strains, locus YKL190W, strain CNB1, stronger effect = lower value",0.994 (inactive)
same,normalized growth,"S. cerevisiae deletion strains, locus YKR001C, strain vps1, stronger effect = lower value",1.04 (inactive)
same,normalized growth,"S. cerevisiae deletion strains, locus YLR039C, strain RIC1, stronger effect = lower value",1.05 (inactive)
same,normalized growth,"S. cerevisiae deletion strains, locus YLR058C, strain SHM2, stronger effect = lower value",1.01 (inactive)
same,normalized growth,"S. cerevisiae deletion strains, locus YLR102C, strain apc9, stronger effect = lower value",1.04 (inactive)
same,normalized growth,"S. cerevisiae deletion strains, locus YLR262C, strain YPT6, stronger effect = lower value",1.06 (inactive)
same,normalized growth,"S. cerevisiae deletion strains, locus YLR268W, strain sec22, stronger effect = lower value",1.02 (inactive)
same,normalized growth,"S. cerevisiae deletion strains, locus YLR330W, strain CHS5, stronger effect = lower value",1 (inactive)
same,normalized growth,"S. cerevisiae deletion strains, locus YLR342W, strain FKS1 (second series), stronger effect = lower value",1.01 (inactive)
same,normalized growth,"S. cerevisiae deletion strains, locus YLR371W, strain rom2, stronger effect = lower value",1.03 (inactive)
same,normalized growth,"S. cerevisiae deletion strains, locus YLR418C, strain cdc73, stronger effect = lower value",1.04 (inactive)
same,normalized growth,"S. cerevisiae deletion strains, locus YML016C, strain PPZ1, stronger effect = lower value",1.01 (inactive)
same,normalized growth,"S. cerevisiae deletion strains, locus YML032C, strain rad52, stronger effect = lower value",1.03 (inactive)
same,normalized growth,"S. cerevisiae deletion strains, locus YML124C, strain tub3, stronger effect = lower value",1.02 (inactive)
same,normalized growth,"S. cerevisiae deletion strains, locus YMR078C, strain ctf18, stronger effect = lower value",1.04 (inactive)
same,normalized growth,"S. cerevisiae deletion strains, locus YMR223W, strain ubp8, stronger effect = lower value",1.03 (inactive)
same,normalized growth,"S. cerevisiae deletion strains, locus YMR263W, strain SAP30, stronger effect = lower value",0.997 (inactive) and 0.985 (inactive)
same,normalized growth,"S. cerevisiae deletion strains, locus YMR307W, strain GAS1, stronger effect = lower value",0.992 (inactive) and 1 (inactive)
same,normalized growth,"S. cerevisiae deletion strains, locus YNL067W, strain RPL9B, stronger effect = lower value",1 (inactive)
same,normalized growth,"S. cerevisiae deletion strains, locus YNL128W, strain TEP1, stronger effect = lower value",1.01 (inactive)
same,normalized growth,"S. cerevisiae deletion strains, locus YNL153C, strain GIM3, stronger effect = lower value",0.987 (inactive) and 1.27 [resistant] (active)
same,normalized growth,"S. cerevisiae deletion strains, locus YNL175C, strain NOP13, stronger effect = lower value",0.992 (inactive)
same,normalized growth,"S. cerevisiae deletion strains, locus YNL197C, strain WHI3, stronger effect = lower value",1.02 (inactive)
same,normalized growth,"S. cerevisiae deletion strains, locus YNL224C, strain SQS1, stronger effect = lower value",0.994 (inactive)
same,normalized growth,"S. cerevisiae deletion strains, locus YNL233W, strain BNI4, stronger effect = lower value",1.02 (inactive)
same,normalized growth,"S. cerevisiae deletion strains, locus YNL250W, strain rad50, stronger effect = lower value",1.05 (inactive)
same,normalized growth,"S. cerevisiae deletion strains, locus YNL271C, strain bni1, stronger effect = lower value",1.04 (inactive)
same,normalized growth,"S. cerevisiae deletion strains, locus YNL298W, strain CLA4, stronger effect = lower value",1.05 (inactive)
same,normalized growth,"S. cerevisiae deletion strains, locus YNL307C, strain MCK1, stronger effect = lower value",1.05 (inactive)
same,normalized growth,"S. cerevisiae deletion strains, locus YNL322C, strain KRE1, stronger effect = lower value",1.01 (inactive) and 0.972 (inactive)
same,normalized growth,"S. cerevisiae deletion strains, locus YNR052C, strain pop2, stronger effect = lower value",1.03 (inactive)
same,normalized growth,"S. cerevisiae deletion strains, locus YOL006C, strain TOP1, stronger effect = lower value",0.997 (inactive)
same,normalized growth,"S. cerevisiae deletion strains, locus YOL012C, strain htz1",0.807 (inactive)
same,normalized growth,"S. cerevisiae deletion strains, locus YOL147C, strain pex11, stronger effect = lower value",1.02 (inactive)
same,normalized growth,"S. cerevisiae deletion strains, locus YOR061W, strain CKA2, stronger effect = lower value",1.01 (inactive)
same,normalized growth,"S. cerevisiae deletion strains, locus YOR069W, strain VPS5, stronger effect = lower value",0.997 (inactive)
same,normalized growth,"S. cerevisiae deletion strains, locus YOR083W, strain WHI5 (second series), stronger effect = lower value",1 (inactive)
same,normalized growth,"S. cerevisiae deletion strains, locus YOR136W, strain idh2, stronger effect = lower value",1.03 (inactive)
same,normalized growth,"S. cerevisiae deletion strains, locus YOR144C, strain elg1, stronger effect = lower value",1.03 (inactive)
same,normalized growth,"S. cerevisiae deletion strains, locus YOR184W, strain ser1, stronger effect = lower value",1.05 (inactive)
same,normalized growth,"S. cerevisiae deletion strains, locus YOR316C, strain cot1, stronger effect = lower value",1.03 (inactive)
same,normalized growth,"S. cerevisiae deletion strains, locus YPL055C, strain LGE1, stronger effect = lower value",1.03 (inactive) and 0.983 (inactive)
same,normalized growth,"S. cerevisiae deletion strains, locus YPL241C, strain CIN2, stronger effect = lower value",1.01 (inactive)
same,normalized growth,"S. cerevisiae deletion strains, locus YPR119W, strain clb2, stronger effect = lower value",1.02 (inactive)
same,normalized growth,"S. cerevisiae deletion strains, locus YPR141C, strain kar3, stronger effect = lower value",1.03 (inactive)
same,normalized growth,"S. cerevisiae deletion strains, locus YPR163C, strain tif3, stronger effect = lower value",1.03 (inactive)
same,normalized growth,"S. cerevisiae deletion strains, locus YPR167C, strain met16, stronger effect = lower value",1.03 (inactive)
same,normalized growth,"S. cerevisiae deletion strains, strain wtn01, stronger effect = lower value",1.01 (inactive)
same,normalized growth,"S. cerevisiae strains, strain wild type, stronger effect = lower value",1.01 (inactive)
